PubChem BioAssay (Tox21)
Records with an inconclusive call do not appear. Where a call stands in place of a potency, no number is given. Calls of active or inactive are those of the source. Calls come from the whole dose curve; as a rule, active = well fitted inhibition curve with a large enough effect in the signal ratio in the repeat runs (not every such curve was filed as active); inconclusive = weak or mixed curves, or effect the other way; inactive = no such curve, though single readings can be large or run the other way; the % refers to the signal ratio.

Target: Peroxisome proliferator-activated receptor delta (Homo sapiens) (UniProt Q03181)
Sequence (Q03181 whole entry, looked up): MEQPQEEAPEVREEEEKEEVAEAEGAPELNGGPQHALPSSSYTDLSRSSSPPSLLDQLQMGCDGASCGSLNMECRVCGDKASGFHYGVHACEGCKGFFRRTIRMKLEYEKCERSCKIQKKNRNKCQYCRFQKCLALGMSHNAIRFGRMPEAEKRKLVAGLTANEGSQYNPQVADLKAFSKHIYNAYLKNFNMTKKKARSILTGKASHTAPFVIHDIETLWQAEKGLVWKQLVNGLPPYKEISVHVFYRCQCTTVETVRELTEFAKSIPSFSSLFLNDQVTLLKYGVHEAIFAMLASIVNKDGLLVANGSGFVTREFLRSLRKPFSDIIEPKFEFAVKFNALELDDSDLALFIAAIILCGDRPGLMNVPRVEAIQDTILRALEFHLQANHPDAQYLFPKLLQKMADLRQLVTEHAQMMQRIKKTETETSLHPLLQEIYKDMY
Test: qHTS assay to identify small molecule antagonists of the peroxisome proliferator-activated receptor delta (PPARd) signaling pathway (AID 743215);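 note: cells stimulated with agonist L165041 at 300 nM final during compound exposure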
Conditions: HEK293H PPARd-UAS-bla, beta-lactamase FRET ratio, antagonist, 17 h; series mostly up to 62 µM
Text: U.S. Tox21 Program National Center for Advancing Translational Sciences [NCATS] NIH Chemical Genomics Center [NCGC] U.S. Environmental Protection Agency [EPA] National Institutes of Environmental Health Sciences [NIEHS] National Toxicology Program [NTP] U.S. Food and Drug Administration [FDA] Tox21 Assay Overview: The peroxisome proliferator-activated receptors (PPARs) are lipid-activated transcription factors of the nuclear receptor superfamily with three distinct subtypes namely PPAR alpha, PPAR delta (PPARd) and PPAR gamma. All these subtypes heterodimerizes with Retinoid X receptor (RXR) and have different physiological functions. […] To identify the compounds that inhibit PPAR-delta signaling, GeneBLAzer PPAR delta UAS-bla HEK293H cell line (Invitrogen, Carlsbad, CA, USA) containing a beta-lactamase reporter gene under the control of an Upstream Activator Sequence (UAS) was used to screen the Tox21 compound library.
Tox21 Assay Protocol Summary: PPARd-bla cells were dispensed at 3000 cells/5uL/well in 1536-well black wall/clear bottom plates using a Multidrop Combi (Thermo Fisher Scientific, Waltham, MA) dispenser. After the assay plates were incubated at 37 C and 5% CO2 for 5 h, 23 nL of compounds dissolved in DMSO, positive controls or DMSO only was transferred to the assay plate by a Pintool station (Kalypsys, San Diego, CA), followed by addition of 1ul L165041 (300 nM, final concentration in the wells). The assay plates were incubated at 37 C for 17 h, and then 1 uL of LiveBLAzerTM B/G FRET substrate was added using a Bioraptr Flying Reagent Dispenser (FRD) workstation (Beckman Coulter, Indianapolis, IN, USA). The assay plates were incubated at room temperature for 2 h and fluorescence intensity was measured by an Envision plate reader (PerkinElmer, Shelton, CT).

| SMILES | Potency |
| --- | --- |
| N#Cc1cc(Br)c(O)c(Br)c1 | inactive |
| CCOC(=O)C(C)OC(=O)c1cc(Oc2ccc(C(F)(F)F)cc2Cl)ccc1[N+](=O)[O-] (stereo not given) | inactive |
| COC(=O)c1sccc1S(=O)(=O)NC(=O)Nc1nc(C)nc(OC)n1 | inactive |
| COP(=S)(OC)Oc1ccc([N+](=O)[O-])cc1 | inactive |
| N#CC(Br)Br | inactive |
| CCC(C)c1cc([N+](=O)[O-])cc([N+](=O)[O-])c1O (stereo not given) | inactive |
| NNC(=S)NN | inactive |
| CCCCCCCCCCCOC(=O)c1ccccc1C(=O)OCCCCCCCCCCC | inactive |
| C=C(C)C(=O)OCC1CO1 (stereo not given) | inactive |
| CC(C)(C)c1ccccc1O | inactive |
| C#CCOS(=O)OC1CCCCC1Oc1ccc(C(C)(C)C)cc1 (stereo not given) | inactive |
| Nc1cccnc1 | inactive |
| CCC(CC)Nc1c([N+](=O)[O-])cc(C)c(C)c1[N+](=O)[O-] | inactive |
| CCOc1cc(C=O)ccc1O | inactive |
| CC(C)(c1cc(Cl)c(O)c(Cl)c1)c1cc(Cl)c(O)c(Cl)c1 | inactive |
| O=P(Oc1ccccc1)(Oc1ccccc1)Oc1ccccc1 | inactive |
| O=Cc1ccco1 | inactive |
| CCCCC(CC)COC(=O)c1ccc(C(=O)OCC(CC)CCCC)c(C(=O)OCC(CC)CCCC)c1 (stereo not given) | inactive |
| CCCCCCOC(=O)c1ccccc1C(=O)OCCCCCC | inactive |
| Nc1ccncc1 | inactive |

| SMILES | Potency |
| --- | --- |
| Oc1ccc(-c2ccccc2)cc1 | inactive |
| Brc1ccc(Oc2cc(Br)c(Br)cc2Br)c(Br)c1 | inactive |
| O=P(O)(O)CCCl | inactive |
| CCCCOCCOP(=O)(OCCOCCCC)OCCOCCCC | inactive |
| CNC(=O)Oc1cccc2c1OC(C)(C)O2 | inactive |
| Cc1ccc2c(c1N)C(=O)c1ccccc1C2=O | inactive |
| Cc1cc(Cl)ccc1OCCCC(=O)O | inactive |
| O=C(CCl)c1ccccc1 | inactive |
| Nn1cnnc1 | inactive |
| NC(=S)Nc1ccccc1 | inactive |
| O=[N+]([O-])c1c(Cl)c(Cl)c(Cl)c(Cl)c1Cl | inactive |
| ClC1C(Cl)C(Cl)C(Cl)C(Cl)C1Cl (stereo not given) | inactive |
| Oc1cc(Cl)ccc1Oc1ccc(Cl)cc1Cl | inactive |
| C#C[C@]1(O)CC[C@H]2[C@@H]3CCC4=CC(=O)CC[C@]4(C)[C@H]3CC[C@@]21C | inactive |
| CCN(N=O)C(N)=O | inactive |
| CC(C)(OOC(C)(C)c1ccccc1)c1ccccc1 | inactive |
| c1ccc(P(c2ccccc2)c2ccccc2)cc1 | inactive |
| c1ccc(NNc2ccccc2)cc1 | inactive |
| CC(C)C(=O)OCC(C)(C)C(OC(=O)C(C)C)C(C)C (stereo not given) | inactive |
| C1=Cc2cccc3cccc1c23 | inactive |
